HT1080NT lethal: kills 2HG-producing HT-1080-NT fibrosarcoma cells; AID 686970; Potency, µM (highest dose often 46.1 µM), hits mostly cytotoxic; 1.6% of 360,000 active; HT-1080-NT fibrosarcoma viability, CellTiter-Glo ATP luminescence, 48 h;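 note: NT is the 2HG producing partner of a matched IDH1 knockdown line; nearly all actives have a fitted effect of over 55% in size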
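HT-1080-NT fibrosarcoma cells (2HG-overproducing), 750 cells/well in RPMI with 5% FBS, dosed after 2 h and incubated 48 h at 37C. CellTiter-Glo luminescence normalized to DMSO and no-cell wells; concentration-response curves fitted and classed.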
S2 tox: viability counter-screen for ATXN expression inhibitors | S2 cells (HEK-293 line with an ATXN2-luciferase reporter) viability, CellTiter-Fluor protease fluorescence, 24 h | Potency, µM (titrated, usually from 56.7 µM), usual class: cytotoxic | 0.49% of 400,000 active | AID 651635; note: nearly all actives have a fitted effect of over 40% in size
HT1080 IDH1KD tx: HT-1080 IDH1 knockdown cell toxicity (counter line); HT-1080 IDH1 knockdown viability, ATP luminescence, 48 h; Potency, µM (highest dose often 46.1 µM), actives largely listed as cytotoxic; 2% of 360,000 active; AID 686971
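CellTiter-Glo luminescence after 48 h compound exposure at 37 degrees C of IDH1-knockdown HT-1080 cells in 5% FBS RPMI. %Activity scaled between DMSO wells and cell-free media wells, with curves fitted and assigned curve classes.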
KB-3-1 cytotox: KB-3-1 parental cell cytotoxicity | Potency, µM (series often up to 46.1 µM), actives largely listed as cytotoxic | KB-3-1 viability, CellTiter-Glo ATP luminescence, 72 h | 1.4% of 400,000 active; note: nearly all actives have a fitted effect of over 60% in size
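KB-3-1 parental drug-naive adenocarcinoma cells in DMEM/10% FBS, incubated 72 h at 37 C with pin-transferred compounds across a concentration series. Viability by CellTiter-Glo luminescence; concentration-response curves fitted after normalization.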
ATXN2 expr inh: reduces ATXN2 reporter expression in HEK-293 cells | 0.72% of 360,000 active | AID 1745845 | Potency, µM (top dose mostly 57 µM), hits mostly inhibitors | HEK-293 ATXN2-luciferase reporter, luminescence, 24 h; note: nearly all actives have a fitted effect of over 55% in size
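ATXN2-luciferase reporter cells (luciferase flanked by upstream and downstream ATXN2 gene portions) were treated 24 h at 37 °C with compounds at up to 57 uM. SteadyGlo luminescence gave expression; GF-AFC fluorescence gave viability.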
KB-V1 cytotox: kills drug-selected multidrug resistant KB-V1 cells. KB-V1 MDR cells viability, CellTiter-Glo, 72 h. 3.4% of 400,000 active. Potency, µM (titrated, usually from 46.1 µM), hits mostly cytotoxic; note: nearly all actives have a fitted effect of over 60% in size
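KB-V1 MDR subline cells in DMEM (phenol-red free, 10% FBS) exposed to compounds in qHTS concentration series for 72 h at 37 degrees C. Viability read by CellTiter-Glo luminescence; concentration-effect curves fitted after normalization and correction.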
A number is an active result; . = inactive; ? = inconclusive; / = no result shown. This is a sample that favours compounds with a hit; in the whole collection about 6.2% have one here. Calls come from the whole dose curve; as a rule, active = well fitted curve in the direction sought with a large enough effect; inconclusive = small, poorly fitted or top-dose-only effect, or another doubt; inactive = no such curve, though single readings can be large; an effect the other way counts as inactive or inconclusive.

SMILES	HT1080NT lethal	S2 tox	HT1080 IDH1KD tx	KB-3-1 cytotox	ATXN2 expr inh	KB-V1 cytotox
CCCOc1ccccc1C1NC(=O)NC(C)=C1C(=O)OCCOC (stereo not given)	.	.	.	.	.	.
CC(=O)c1ccc(NC(=O)c2ccc3c(=O)n4c(nc3c2)CCCCC4)cc1	.	.	.	.	.	?
Cc1ccc(-c2csc(Cc3nc(-c4ccc5c(c4)CCC(=O)N5)cs3)n2)cc1	?	.	.	.	.	?
CCC(C)(C)n1nnnc1C(c1ccc(C)cc1)N(Cc1ccco1)Cc1cccs1 (stereo not given)	.	.	?	?	?	11µM
Cc1ccc(OCc2cc(C(=O)NC3CCCCC3)no2)cn1	?	.	14.6µM	?	/	?
Cc1cccc(OCCC(=O)NO)c1	?	/	.	/	/	/
NC(=NCCc1ccccc1)NS(=O)(=O)c1ccc(F)cc1	.	.	.	.	.	16µM
Cc1ccc(Cc2c(-c3ccco3)nc3c(C)cc(Br)cn23)cc1	26µM	?	15µM	?	.	?
CCOC(=O)C(Cc1ccnc2ccccc12)=NO	15µM	.	.	.	.	.
COc1ccc(C2CC(c3cccs3)=NN2C(=O)CCl)cc1OC (stereo not given)	4.61µM	11.2µM	7.31µM	?	12.6µM	?
COc1ccc(OCCNC2CCCC2)cc1	.	?	.	.	/	.
CCOc1cccc2sc(N(CCN(CC)CC)C(=O)c3ccco3)nc12	/	?	/	.	.	.
NS(=O)(=O)c1cc2c(cc1Cl)CN(C1CCCCC1)C2=O	/	.	/	/	.	/
CNS(=O)(=O)c1cn(CC(=O)N2CCN(c3ccc(Cl)cc3)CC2)cc1S(=O)(=O)NC	/	/	/	.	/	.
CCCCNCc1cc(Br)c(OCc2cccs2)c(OC)c1	?	.	21µM	?	.	?
CCOC(=O)N1CCN(C(=O)c2cccc(N3C(=O)NC4CC3(C)Oc3ccc(Cl)cc34)c2)CC1 (stereo not given)	7.3µM	.	7.3µM	?	.	.
COc1ccc(C)cc1-n1c(SCC(=O)Nc2cc(C)on2)nc2ccccc2c1=O	.	.	.	?	.	18µM
O=C(N/N=C/c1ccc(O)c2ncccc12)c1cccc(Br)c1	23.1µM	?	18.4µM	2.59µM	?	?
CCOC(=O)N(C)c1c(CC)nc2c(OCc3ccccc3C)cccn12	.	.	.	?	?	16µM
CC1(C)C(N(O)C(=O)Nc2ccccc2)N(c2cccc(Cl)c2)C(=O)N1O (stereo not given)	.	.	.	.	.	.
Cc1cccc(NC(=O)C2CCCN(c3nc4ccccc4s3)C2)c1C (stereo not given)	/	.	/	.	.	.
Cc1cc(NC(=O)c2ccc3c(c2)OCCO3)ccc1NC(=O)c1ccco1	?	.	?	.	.	.
CN(C)S(=O)(=O)c1cccc(NC(=O)c2ccc(COc3ccccc3)cc2)c1	?	13µM	.	?	?	?
CCN(CC)CCCNc1cc(C)nc2cc(-c3cccs3)nn12	.	?	.	.	.	.
COc1ccc(C(=O)c2c(C(F)(F)F)oc3c2C(=O)c2ccccc2C3=O)cc1OC	9.2µM	28.2µM	?	9.2µM	?	9.2µM
SMILES	HT1080NT lethal	S2 tox	HT1080 IDH1KD tx	KB-3-1 cytotox	ATXN2 expr inh	KB-V1 cytotox
Cc1cc2c(c(-c3ccc(Cl)cc3)c1)OC(CNC(=O)Cc1c(C)noc1C)C2 (stereo not given)	/	.	/	/	/	/
Nc1ccc(-c2nc3c(Cl)cc(N)cc3[nH]2)cc1	.	.	.	.	10µM	.
COc1ccc(S(=O)(=O)n2ccc(-c3ccc4c(c3)CCC(C)(C)O4)n2)cc1	.	.	?	.	.	12µM
c1ccc(OCCOCCN2CCN(C(c3ccccc3)c3ccccc3)CC2)cc1	.	.	.	?	.	?
O=[N+]([O-])c1cc(-c2nc(-c3ccccc3)no2)ccc1N1CCOCC1	/	.	/	.	.	.
COc1cc(-c2cnc3c(NC=O)cc(-c4ccc(N5CCN(C)CC5)cc4)cn23)cc(OC)c1OC	.	?	?	?	.	?
N#Cc1c(C(F)(F)F)cc(-c2cccs2)nc1SCC(=O)Nc1cccc(C(F)(F)F)c1	/	.	/	.	.	.
Cc1ccc(NC(=S)NNC(C)(C)C)cc1	?	.	18.4µM	.	.	.
COc1ccccc1CCC(=O)N1CCOc2c(cc(-c3cnc4ccccc4c3)cc2OC)C1	/	.	/	/	/	/
COc1ccc(-c2onc(C)c2-c2ccccc2)c(O)c1	?	?	16.4µM	?	.	?
CN(C)S(=O)(=O)c1cccc(NC(=O)Cc2ccc(Cl)cc2)c1	.	.	.	.	.	21µM
COc1ccc(CC(=O)Nc2ccc(-c3nc4ccccc4s3)c(C)c2)cc1OC	/	.	/	.	.	?
CN(C)S(=O)(=O)c1cccc(NC(=O)c2ccc(OC(F)(F)F)cc2)c1	.	?	.	?	?	2.6µM
Nc1ncnc(N)c1N=Nc1ccccc1	?	.	12µM	?	?	.
CCOC(=O)c1c(C)[nH]c(C(=O)CSc2ccc(Cl)cc2)c1C	.	.	?	.	.	18µM
COC(=O)c1ccccc1NC(=O)C1CCCN(c2nnc(C)c3c(C)n(-c4ccccc4)nc23)C1 (stereo not given)	/	.	/	.	.	?
CC[n+]1ccnc2ccccc21	/	/	/	.	/	?
COc1ccc(-c2nnc(SCC(=O)N3CCC(Cc4ccccc4)CC3)o2)cc1OC	.	.	.	.	.	5.2µM
Cc1ccccc1NCc1nc2ccccc2n1CCOc1ccccc1	/	?	/	14.6µM	.	?
CCCCN(C=O)c1c(CC)nc2ccc(C(=O)Nc3cc(-c4ccccc4)ccc3OC)cn12	?	.	?	?	?	23.1µM
CCn1c(COc2cccc(OC)c2)nnc1SCC(=O)Nc1cc(OC)ccc1OC	.	.	.	.	.	?
COc1cccc(C2=CC(c3cccc(OC)c3OC(F)F)n3nnnc3N2)c1 (stereo not given)	.	.	.	.	.	.
Cc1c(C)c(C)c(/C=C/c2ccnc3ccccc23)c(C)c1C	/	/	/	.	/	.
Cc1cccc(CNC(=O)c2ccc(NC(=O)N3CC(C)Sc4ccccc43)cc2)c1 (stereo not given)	/	.	/	.	.	.
Cc1ccc2cccc(NC(=O)COc3ccccc3Cl)c2n1	/	.	/	.	.	.
CCOC(=O)c1ccc(S(=O)(=O)N2CCN(c3nc(-c4cccs4)nc4ccccc34)CC2)cc1	/	/	/	.	/	.
O=C(NC(=S)Nc1ccccc1O)c1ccc(-c2ccc(Cl)cc2)o1	?	.	?	?	.	.
CN1CCN(C2CCN(Cc3ccc(O)c4ncccc34)CC2)CC1	/	.	/	.	.	.
